Measured values reported in the supplement of paper PMC10849652.
About 7,900 targets were measured; listed, in parts, are those with a hit and a random draw of the rest. About 0.6% of all pairs of compound and target were hits. A number with no mark means an inactive call.

Experiments:
Assay in all cases: log2 fold change, soluble protein after heating vs DMSO (PISA); higher = thermal stabilisation; K562 cells, 10 uM, 30 min; active = over 0.2 and 3.5 SD of the protein, either way, in both replicates (recomputed)
[1] = compound: CC1=C(C=C(C=C1)NC(=O)C2=CC(=CC=C2)C(C)(C)C#N)NC3=CC4=C(C=C3)N=CN(C4=O)C
How it was run: (§1)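 Soluble protein was defined as the supernatant after 21,000xg for 90 min. It came from K562 cells at 2×10^6 cells/mL given 10 μM compound for 30 min, heated in aliquots for 3 min across 48°C-58°C, pooled, and extracted in PBS with 0.5% NP-40 at 4°C, and was quantified by TMTpro 16plex LC-MS/MS with equalised channel sums. Thermal stability against control samples, from duplicates, is reported as log2 fold change.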

[2] = compound: CC1=C(C=C(C=C1)NC(=O)C2=CC(=CC=C2)N(C)C)NC(=O)C3=CC=C(C=C3)O
How it was run: as §1

[3] = compound: CC1=CC=C(C=C1)SC2=C3C=C(SC3=CN=C2)C(=O)N
How it was run: as §1

[4] = compound: CC1=NC(=CC=C1)C2=C(N=C(N2)C(C)(C)C)C3=CC4=NC=CN=C4C=C3
How it was run: as §1

Nexturastat A = compound: CCCCN(Cc1ccc(C(=O)NO)cc1)C(=O)Nc1ccccc1 [Nexturastat A]
How it was run: as §1

vemurafenib = compound: CCCS(=O)(=O)Nc1ccc(F)c(C(=O)c2c[nH]c3ncc(-c4ccc(Cl)cc4)cc23)c1F [vemurafenib]
How it was run: as §1

[5] = compound: CCCS(=O)(=O)Nc1ccc(F)c(C(=O)c2c[nH]c3ncc(Cl)cc23)c1F
How it was run: as §1

[6] = compound: CCCc1cc(C)[nH]c(=O)c1CNC(=O)c1cc(-c2ccnc(N3CCN(C)CC3)c2)cc2c1cnn2C(C)C
How it was run: as §1

givinostat = compound: CCN(CC)Cc1ccc2cc(COC(=O)Nc3ccc(C(=O)NO)cc3)ccc2c1 [givinostat]
How it was run: as §1

barasertib = compound: CCN(CCCOc1ccc2c(Nc3cc(CC(=O)Nc4cccc(F)c4)[nH]n3)ncnc2c1)CCOP(=O)(O)O [barasertib]
How it was run: as §1

[7] = compound: CC[C@@H]1C(=O)N(C)c2cnc(Nc3ccc(C(=O)NC4CCN(C)CC4)cc3OC)nc2N1C1CCCC1
How it was run: as §1

volasertib = compound: CC[C@@H]1C(=O)N(C)c2cnc(Nc3ccc(C(=O)N[C@H]4CC[C@H](N5CCN(CC6CC6)CC5)CC4)cc3OC)nc2N1C(C)C [volasertib]
How it was run: as §1

[8] = compound: CC[C@H](C)N1C=C(C2=C(C=C(C=C21)C3=CN=C(C=C3)N4CCNCC4)C(=O)NCC5=C(C=C(NC5=O)C)C)C
How it was run: as §1

epoxomicin = compound: CC[C@H](C)[C@@H](C(=O)N[C@@H]([C@@H](C)O)C(=O)N[C@@H](CC(C)C)C(=O)[C@]1(CO1)C)NC(=O)[C@H]([C@@H](C)CC)N(C)C(=O)C [epoxomicin]
How it was run: as §1

[9] = compound: CCn1c(C(=O)N(C2CC2)C2CC2)cc2c3c(ncn3C)c(Nc3cc(C)n(C)n3)nc21
How it was run: as §1

[10] = compound: CCn1cc(-c2ccnc3[nH]c(-c4cccc(CN(C)C)c4)cc23)c(-c2ccc(NC(=O)N(C)C)cc2)n1
How it was run: as §1

[11] = compound: CN(C)CC(=O)Nc1ccc2[nH]c(=O)c3ccccc3c2c1
How it was run: as §1

rosiglitazone = compound: CN(CCOC1=CC=C(C=C1)C[C@H]2C(=O)NC(=O)S2)C3=CC=CC=N3 (racemic) [rosiglitazone]
How it was run: as §1

[12] = compound: CN1C2=C(C3=C1C(=O)N(N=C3)CC4=CC(=CC=C4)N)SC(=C2)S(=O)C
How it was run: as §1

[13] = compound: CN1CCC(CNc2ccc3ncc(-c4cccc(OC(F)(F)F)c4)n3n2)CC1
How it was run: as §1

UniProt Q9NP80, sequence (Q9NP80 whole entry, looked up): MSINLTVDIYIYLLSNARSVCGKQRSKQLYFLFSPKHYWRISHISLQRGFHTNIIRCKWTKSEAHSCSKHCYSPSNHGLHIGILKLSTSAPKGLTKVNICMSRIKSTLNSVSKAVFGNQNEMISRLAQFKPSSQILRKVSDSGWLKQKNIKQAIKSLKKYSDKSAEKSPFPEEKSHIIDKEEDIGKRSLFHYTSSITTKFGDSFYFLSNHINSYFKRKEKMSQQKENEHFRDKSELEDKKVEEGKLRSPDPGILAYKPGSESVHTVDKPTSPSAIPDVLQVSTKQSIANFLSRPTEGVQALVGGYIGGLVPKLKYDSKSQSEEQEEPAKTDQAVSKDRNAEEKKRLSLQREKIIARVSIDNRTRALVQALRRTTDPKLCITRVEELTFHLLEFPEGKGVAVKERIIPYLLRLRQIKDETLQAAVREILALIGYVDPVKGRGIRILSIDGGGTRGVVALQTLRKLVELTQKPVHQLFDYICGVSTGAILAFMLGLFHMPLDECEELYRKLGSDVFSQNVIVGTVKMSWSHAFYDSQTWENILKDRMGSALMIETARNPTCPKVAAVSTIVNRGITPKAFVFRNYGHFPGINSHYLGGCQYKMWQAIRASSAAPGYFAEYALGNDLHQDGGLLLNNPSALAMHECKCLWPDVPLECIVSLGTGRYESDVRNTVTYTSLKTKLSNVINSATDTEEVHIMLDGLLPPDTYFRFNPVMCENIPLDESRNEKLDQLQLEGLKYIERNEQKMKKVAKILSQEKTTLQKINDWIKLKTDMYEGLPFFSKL
UniProt Q15172, sequence (Q15172 whole entry, looked up): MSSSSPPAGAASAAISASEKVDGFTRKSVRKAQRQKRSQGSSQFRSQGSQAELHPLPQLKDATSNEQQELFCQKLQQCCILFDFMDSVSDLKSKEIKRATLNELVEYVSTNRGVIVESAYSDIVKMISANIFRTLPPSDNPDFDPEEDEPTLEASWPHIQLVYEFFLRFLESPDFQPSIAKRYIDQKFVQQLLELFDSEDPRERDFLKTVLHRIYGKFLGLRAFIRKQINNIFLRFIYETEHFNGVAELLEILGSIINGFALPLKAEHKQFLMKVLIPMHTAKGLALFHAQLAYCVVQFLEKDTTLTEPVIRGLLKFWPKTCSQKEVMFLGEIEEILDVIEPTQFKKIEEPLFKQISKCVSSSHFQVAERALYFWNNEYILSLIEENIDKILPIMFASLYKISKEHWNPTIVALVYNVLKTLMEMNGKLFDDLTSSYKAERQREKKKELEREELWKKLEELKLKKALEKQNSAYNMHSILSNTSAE
UniProt Q16537, sequence (Q16537 whole entry, looked up): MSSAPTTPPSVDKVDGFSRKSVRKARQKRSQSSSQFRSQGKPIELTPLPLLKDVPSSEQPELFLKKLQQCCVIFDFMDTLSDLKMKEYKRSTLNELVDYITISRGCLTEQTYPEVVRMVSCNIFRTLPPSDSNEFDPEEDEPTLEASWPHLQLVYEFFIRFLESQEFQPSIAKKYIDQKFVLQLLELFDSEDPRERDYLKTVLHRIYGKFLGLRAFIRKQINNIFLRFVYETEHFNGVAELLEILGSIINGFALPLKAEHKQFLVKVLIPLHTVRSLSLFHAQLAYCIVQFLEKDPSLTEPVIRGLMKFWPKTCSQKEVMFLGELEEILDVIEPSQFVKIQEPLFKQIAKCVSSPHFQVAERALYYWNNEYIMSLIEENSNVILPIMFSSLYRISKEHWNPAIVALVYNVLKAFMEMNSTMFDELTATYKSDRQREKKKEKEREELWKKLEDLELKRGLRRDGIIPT
UniProt Q9H3S7, sequence (Q9H3S7 whole entry, looked up): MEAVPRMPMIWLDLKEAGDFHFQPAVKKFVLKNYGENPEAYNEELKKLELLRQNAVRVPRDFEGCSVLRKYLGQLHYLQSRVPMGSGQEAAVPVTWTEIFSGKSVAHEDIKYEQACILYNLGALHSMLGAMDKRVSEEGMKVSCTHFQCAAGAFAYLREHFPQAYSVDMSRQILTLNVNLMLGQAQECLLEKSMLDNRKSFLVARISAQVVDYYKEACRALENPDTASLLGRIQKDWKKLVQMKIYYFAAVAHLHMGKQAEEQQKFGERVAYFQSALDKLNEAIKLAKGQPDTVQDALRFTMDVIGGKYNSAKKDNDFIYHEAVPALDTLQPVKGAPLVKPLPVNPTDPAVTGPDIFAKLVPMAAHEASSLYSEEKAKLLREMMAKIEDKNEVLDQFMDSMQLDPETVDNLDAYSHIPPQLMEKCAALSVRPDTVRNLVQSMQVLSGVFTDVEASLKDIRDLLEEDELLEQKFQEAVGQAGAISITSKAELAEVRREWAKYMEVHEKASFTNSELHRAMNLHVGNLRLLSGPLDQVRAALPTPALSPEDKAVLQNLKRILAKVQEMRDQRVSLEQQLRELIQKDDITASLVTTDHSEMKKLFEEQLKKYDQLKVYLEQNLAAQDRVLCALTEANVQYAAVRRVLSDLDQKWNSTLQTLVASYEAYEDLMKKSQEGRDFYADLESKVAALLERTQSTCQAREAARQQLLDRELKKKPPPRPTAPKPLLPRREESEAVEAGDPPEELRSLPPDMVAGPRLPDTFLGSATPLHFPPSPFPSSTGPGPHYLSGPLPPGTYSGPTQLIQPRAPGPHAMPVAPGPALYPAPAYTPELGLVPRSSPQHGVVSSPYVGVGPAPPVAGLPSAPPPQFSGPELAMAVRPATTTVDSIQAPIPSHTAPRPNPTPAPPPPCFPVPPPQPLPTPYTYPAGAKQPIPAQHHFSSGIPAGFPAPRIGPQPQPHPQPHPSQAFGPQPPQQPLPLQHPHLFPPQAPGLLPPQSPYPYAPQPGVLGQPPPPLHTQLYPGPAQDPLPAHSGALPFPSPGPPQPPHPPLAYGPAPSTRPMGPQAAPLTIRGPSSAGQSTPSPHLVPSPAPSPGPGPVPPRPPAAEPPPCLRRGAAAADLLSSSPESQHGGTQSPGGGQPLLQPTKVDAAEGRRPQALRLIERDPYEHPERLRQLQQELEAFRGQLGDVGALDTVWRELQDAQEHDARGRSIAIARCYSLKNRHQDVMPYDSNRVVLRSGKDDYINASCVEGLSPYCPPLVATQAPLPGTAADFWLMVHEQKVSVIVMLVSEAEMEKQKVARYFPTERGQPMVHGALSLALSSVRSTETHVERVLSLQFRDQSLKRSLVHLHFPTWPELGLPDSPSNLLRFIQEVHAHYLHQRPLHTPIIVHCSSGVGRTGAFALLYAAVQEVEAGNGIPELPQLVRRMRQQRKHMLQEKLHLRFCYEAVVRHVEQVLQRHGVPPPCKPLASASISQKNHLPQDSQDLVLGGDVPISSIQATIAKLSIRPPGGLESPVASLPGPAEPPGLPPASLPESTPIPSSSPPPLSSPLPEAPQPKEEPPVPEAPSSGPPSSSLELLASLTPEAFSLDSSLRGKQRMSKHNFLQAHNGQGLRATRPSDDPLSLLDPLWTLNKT
UniProt P46019, sequence (P46019 whole entry, looked up): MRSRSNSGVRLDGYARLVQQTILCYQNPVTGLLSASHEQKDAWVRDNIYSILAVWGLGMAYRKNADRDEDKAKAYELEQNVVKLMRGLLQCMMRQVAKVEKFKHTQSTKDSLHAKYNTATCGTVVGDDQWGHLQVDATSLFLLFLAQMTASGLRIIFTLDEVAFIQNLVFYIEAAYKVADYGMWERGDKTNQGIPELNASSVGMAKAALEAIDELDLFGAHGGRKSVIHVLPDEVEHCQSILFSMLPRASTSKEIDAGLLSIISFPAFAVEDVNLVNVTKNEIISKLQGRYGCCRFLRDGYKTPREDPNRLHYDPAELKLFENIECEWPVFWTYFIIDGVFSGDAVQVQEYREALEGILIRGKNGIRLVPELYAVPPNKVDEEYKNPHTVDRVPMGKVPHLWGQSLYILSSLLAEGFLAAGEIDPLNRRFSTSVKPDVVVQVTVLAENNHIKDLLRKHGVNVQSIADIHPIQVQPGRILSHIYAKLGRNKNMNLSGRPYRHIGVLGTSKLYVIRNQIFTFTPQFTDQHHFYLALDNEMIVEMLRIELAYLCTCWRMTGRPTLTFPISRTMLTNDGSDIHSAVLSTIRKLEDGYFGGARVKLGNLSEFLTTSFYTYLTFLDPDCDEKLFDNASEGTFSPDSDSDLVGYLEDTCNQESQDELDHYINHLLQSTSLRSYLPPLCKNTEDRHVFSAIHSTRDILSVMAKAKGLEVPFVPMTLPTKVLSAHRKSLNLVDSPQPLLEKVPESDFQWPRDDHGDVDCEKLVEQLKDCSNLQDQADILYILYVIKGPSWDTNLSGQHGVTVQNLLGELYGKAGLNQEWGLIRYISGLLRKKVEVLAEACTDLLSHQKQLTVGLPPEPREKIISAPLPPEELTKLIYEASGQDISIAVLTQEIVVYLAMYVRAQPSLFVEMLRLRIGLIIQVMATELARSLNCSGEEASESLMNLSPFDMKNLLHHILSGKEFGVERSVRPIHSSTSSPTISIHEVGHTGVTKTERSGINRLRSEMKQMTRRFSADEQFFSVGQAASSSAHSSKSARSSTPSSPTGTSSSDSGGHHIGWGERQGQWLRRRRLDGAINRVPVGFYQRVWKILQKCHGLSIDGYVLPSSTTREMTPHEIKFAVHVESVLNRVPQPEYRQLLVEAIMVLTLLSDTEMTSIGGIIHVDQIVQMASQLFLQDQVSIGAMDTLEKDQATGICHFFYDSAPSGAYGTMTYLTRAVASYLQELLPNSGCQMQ
UniProt Q9UKL6, sequence (Q9UKL6 whole entry, looked up): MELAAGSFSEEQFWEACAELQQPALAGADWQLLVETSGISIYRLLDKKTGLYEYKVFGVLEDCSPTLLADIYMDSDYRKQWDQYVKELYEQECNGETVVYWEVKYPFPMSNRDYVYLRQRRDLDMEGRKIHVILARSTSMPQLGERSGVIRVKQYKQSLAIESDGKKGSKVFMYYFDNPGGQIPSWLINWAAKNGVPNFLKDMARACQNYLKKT

Target	log2 fold change [1]	log2 fold change [2]	log2 fold change [3]	log2 fold change [4]	log2 fold change (Nexturastat A)	log2 fold change (vemurafenib)	log2 fold change [5]	log2 fold change [6]	log2 fold change (givinostat)	log2 fold change (barasertib)	log2 fold change [7]	log2 fold change (volasertib)	log2 fold change [8]	log2 fold change (epoxomicin)	log2 fold change [9]	log2 fold change [10]	log2 fold change [11]	log2 fold change (rosiglitazone)	log2 fold change [12]	log2 fold change [13]
PRPF40A (UniProt O75400)	0.016	0	0.022	0.018	-0.051	0.109	0.02	0.073	0.156	0	-0.036	-0.216	0.089	0.022	-0.096	0.065	0.036	0.041	0.074	-0.04
PCTP (UniProt Q9UKL6)	-0.007	0.004	0.052	0.039	-0.003	0.005	0.066	0.026	-0.035	0.013	-0.017	-0.012	-0.067	0.039	-0.058	-0.055	-0.005	0.025	-0.011	-0.279 (active)
PPP2R5A (UniProt Q15172)	-0.014	-0.039	0.032	0.051	-0.017	0.061	0.146	-0.003	0.026	0.002	-0.099	-0.295 (active)	0.097	0.067	0.012	-0.046	0.072	0.112	-0.049	-0.305 (active)
POLR2D (UniProt O15514)	-0.022	-0.005	0.002	0.004	0.027	0.046	-0.006	-0.014	-0.267	-0.031	0.206	0.135	-0.017	0.17	0.11	0.043	-0.02	-0.02	-0.101	0.056
PRMT7 (UniProt Q9NVM4)	0.056	-0.197	0.065	-0.055	-0.003	-0.03	0.145	-0.014	0.042	0.023	-0.074	-0.461 (active)	0.04	-0.036	-0.042	-0.077	0.032	0.082	0.022	-0.176
PNPLA8 (UniProt Q9NP80)	0.001	0.026	0.007	-0.027	0.041	-0.002	-0.005	0.084	0.067	0.066	-0.048	-0.184	-0.07	0.112	-0.01	-0.07	0.029	0.069	0.003	-0.262 (active)
PJA2 (UniProt O43164)	-0.059	0.019	-0.008	-0.019	0.188	-0.024	-0.062	-0.024	0.017	-0.004	-0.007	0.001	0.014	0.202	0.055	0.066	-0.051	0.004	-0.001	-0.156
PPP2R5E (UniProt Q16537)	-0.049	-0.065	-0.023	0.066	0.003	0.027	0.07	0.03	0.032	0.027	-0.259 (active)	-0.404 (active)	-0.025	-0.034	-0.009	-0.165	0.018	0.099	-0.048	-0.99 (active)
PIKFYVE (UniProt Q9Y2I7)	-0.012	-0.02	0.005	0.006	0.004	0.091	0.109	-0.001	0.054	0.013	-0.182	-0.499 (active)	0.103	-0.031	-0.049	-0.032	0.032	0.168	-0.05	-0.239
PRKCD (UniProt Q05655)	-0.015	-0.025	-0.012	-0.016	-0.032	0.015	0.013	-0.045	-0.021	0.023	0.036	-0.073	0.031	-0.003	0.005	-0.067	-0.009	0.062	-0.05	-0.159
PHKA2 (UniProt P46019)	0.028	0	0.028	0.053	-0.038	-0.014	0.052	-0.07	0.048	0.057	-0.049	-0.094	-0.174	0.071	-0.047	-0.029	0.01	0.026	-0.002	-0.35 (active)
POLD3 (UniProt Q15054)	-0.131	-0.055	0.03	0.007	-0.115	0.082	0.049	0.065	0.018	0.006	-0.147	-0.101	0.008	0.126	-0.071	-0.037	0.067	0.513	0.051	-0.118
PTPN23 (UniProt Q9H3S7)	-0.062	-0.049	-0.009	0.002	-0.015	0.025	0.051	0.088	0.107	0.047	-0.163	-0.453 (active)	0.019	0.013	-0.024	-0.006	0.073	0.017	0.016	-0.106
PDCD4 (UniProt Q53EL6)	0.029	-0.043	0.012	0.016	-0.11	0.083	0.107	-0.06	0.103	0.002	-0.26	-0.585 (active)	-0.013	0.055	-0.045	-0.053	0.065	0.056	-0.107	0.011
PRPSAP2 (UniProt O60256)	-0.141	-0.002	-0.021	-0.07	-0.083	-0.022	-0.019	-0.026	-0.034	-0.005	0.07	0.056	-0.043	-0.008	-0.013	-0.088	-0.02	0.008	-0.041	0.159
PEX11B (UniProt O96011)	0.06	-0.039	0.321	-0.008	-0.076	0.08	0	0.029	0.008	-0.002	0.071	-0.018	-0.038	-0.013	0.006	0.04	0.064	0.007	-0.085	0.239
